Shown are actives, neighbours in structure and some others; about 7.3% of the full set was active somewhere.
RORgamma inh – ROR gamma (mouse) transcription inhibition | AID 2551 | P51450 | Drosophila S2 Gal4-RORgamma UAS-luciferase reporter, 20 h | Potency, µM (titrated, usually from 53.6 µM), hits mostly inhibitors | 310,000 compounds, 5.4% hits; note: nearly all actives have a fitted effect of over 60% in size
Target sequence (P51450 whole entry, looked up, the tested form may be a part): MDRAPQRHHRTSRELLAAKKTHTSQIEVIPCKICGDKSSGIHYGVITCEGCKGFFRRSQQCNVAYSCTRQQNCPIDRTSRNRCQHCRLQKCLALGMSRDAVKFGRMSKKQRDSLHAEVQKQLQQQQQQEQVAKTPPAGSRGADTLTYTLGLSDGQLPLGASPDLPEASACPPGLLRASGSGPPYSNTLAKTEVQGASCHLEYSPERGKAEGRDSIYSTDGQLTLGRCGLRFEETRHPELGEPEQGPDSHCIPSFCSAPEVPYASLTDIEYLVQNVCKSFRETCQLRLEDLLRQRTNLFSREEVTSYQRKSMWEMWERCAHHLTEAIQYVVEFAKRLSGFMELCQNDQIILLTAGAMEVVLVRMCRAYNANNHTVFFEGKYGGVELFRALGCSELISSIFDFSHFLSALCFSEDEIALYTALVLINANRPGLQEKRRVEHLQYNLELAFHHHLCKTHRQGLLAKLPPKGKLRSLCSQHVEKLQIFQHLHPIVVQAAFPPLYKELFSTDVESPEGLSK
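Stable Schneider cell line, Gal4 DNA-binding domain fused to ROR gamma, UAS-luciferase. Cmpd 1 hr RT → CuSO4 700 uM final → 20 hr RT → luciferase reagent 10 min → luminescence.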
Tau fibril FP – tau fibrillization inhibition (FP) | K18 P301L tau heparin fibrillization, Alexa594 FP, 6 h | Potency, µM (top dose mostly 57.7 µM), most hits filed as inhibitors | 280,000 compounds, 0.39% hits; note: nearly all actives have a fitted effect of over 55% in size
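Human K18 P301L fragment (15 uM unlabeled plus 0.24 uM Alexa 594-labeled) in 100 mM sodium acetate pH 7 with compound, aggregation induced by 20 uM heparin for 6 hr at 37 C. ThT (30 uM) added for 1 hr, then Alexa 594 FP read.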
Tau fluor counter – counter-screen for tau fibril formation inhibitors; tau K18 P301L Alexa594 fluorescence, heparin fibrillization; Potency, µM (top dose mostly 57.7 µM); 280,000 compounds, 0.93% hits; note: nearly all actives have a fitted effect of over 55% in size
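Human tau K18 P301L (15 uM unlabeled, 0.24 uM Alexa 594-labeled) in 100 mM sodium acetate pH 7 with 20 uM heparin, 6 hr at 37 C. ThT 30 uM added, 1 hr ambient; Alexa 594 FP and total fluorescence read at 555/632 nm.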
Gal4-VP16 FLuc – inhibits Gal4-VP16 luciferase reporter, ROR gamma counter-screen | Drosophila S2 Gal4-VP16 UAS-luciferase, luminescence, 20 h | Potency, µM (top dose mostly 53.6 µM), usual class: inhibitors | 310,000 compounds, 3.5% hits | AID 2546;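 note: Gal4-VP16 expression switched on by copper sulfate through the metallothionein promoter; nearly all actives have a fitted effect of over 50% in size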
Tau fibril ThT – tau fibrillization inhibition (ThT binding); AID 1460; Potency, µM (top dose mostly 57.4 µM), hits mostly inhibitors; recombinant tau K18 P301L (four-repeat tau fragment), heparin-induced fibrillization, ThT fluorescence; 270,000 compounds, 2.1% hits; P10636; note: nearly all actives have a fitted effect of over 55% in size
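Recombinant human tau K18 fragment […] carrying P301L, 15 uM unlabeled plus 0.24 uM Alexa 594-labeled, was fibrillized with 20 uM heparin in 100 mM sodium acetate pH 7 for 6 hr at 37 C; 30 uM ThT fluorescence read after 1 hr.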
A number is an active result; 0 = inactive; ? = inconclusive; - = not tested or not shown; [ ] = dose if it differs, or a comment. Calls come from the whole dose curve; as a rule, active = well fitted curve in the direction sought with a large enough effect; inconclusive = small, poorly fitted or top-dose-only effect, or another doubt; inactive = no such curve, though single readings can be large; an effect the other way counts as inactive or inconclusive.

SMILES	RORgamma inh	Tau fibril FP	Tau fluor counter	Gal4-VP16 FLuc	Tau fibril ThT
O=C(O)CCCn1cc(NC(=O)COc2cc(F)ccc2[N+](=O)[O-])cn1	0	0	0	0.5µM	0
CCc1ccc(-n2c(=O)c3c4c(sc3n(CC(=O)NCCCOC)c2=O)CCC4)cc1	-	0	0	-	0
CCN(Cc1ccccc1)c1ccc(/C=N/N=C(N)N)cc1	?	?	?	?	0
CO[C@H]1COC(=O)C/C=C\[C@H](C)[C@@H](OC)COC(=O)[C@@H](C)COC(=O)C/C=C\[C@@H]1C	0[10 µM]	0[11.6 µM]	0[11.6 µM]	0[10 µM]	0[11.5 µM]
CCOC(=O)c1c(NC(=S)NCc2ccccc2)sc2c1CCN(C(=O)OCC)C2	2µM	0	0	4.5µM	0
Oc1ccc(N2CCN(C(=S)NCCc3ccccc3)CC2)cc1	0	0	0	0	14µM
O=C(Nc1nnc(S(=O)(=O)N2CCN(c3ccc(F)cc3)CC2)s1)c1ccco1	0	-	-	0	-
COc1cccc(OCCOCCOc2ccc(C)cc2[N+](=O)[O-])c1	0	0	0	0	?
Cc1ccc(NC(=S)NCc2ccccc2)cc1[N+](=O)[O-]	?	0	?	?	0
C[C@@H]1C(c2cccc(Cl)c2)=NN(c2ccccc2)[C@H]1C(=O)N1CCOC1=O	0	0	?	0	0
C/C=C\C=C/C(=O)Nc1cccc(C2=NOC3(C2)C[C@@H](C(N)=O)N(C(=O)/C=C/C=C\C)C3)c1 (some centres not stated)	0	?	0	0	25µM
CCOc1ccc(CNC(=O)Cn2nc(C)n3cccc3c2=O)cc1	-	0	0	-	0
C#CC(=O)N(c1ccc(OC)cc1OC)C(C(=O)NC1CCCC1)c1cccs1 (configuration not stated)	6.31µM	0	0	7.94µM	?
Cc1nn(-c2ccccc2)c(N)c1N=Nc1cccnc1	0	0	0	0	?
c1nc(N2CCN(Cc3ccc4c(c3)OCO4)CC2)c2[nH]cnc2n1	0	0	0	0	0
COc1ccccc1-c1cc(C(F)(F)F)nc(S(=O)(=O)CCCC(=O)Nc2cccnc2Cl)n1	4µM	0	0	8.9µM	0
O=C(N/N=C/c1ccc(Br)cc1)c1ccc(Br)o1	0	0	0	0	?
O=C(N/N=C\c1cn(-c2ccccc2)nc1-c1ccccc1)c1ccc(Br)o1	1.4µM	0	0	4µM	0
O=C(Nc1nccs1)c1ccccc1Br	0	-	-	0	-
Cn1c(SCC(=O)Nc2ccccc2Br)nnc1-c1cnccn1	0	-	-	0	-
CC1=C(C(=O)Nc2ccccc2)C(c2cccs2)n2nc(SCc3ccccc3)nc2N1 (configuration not stated)	-	0	0	-	0
Cc1cccc(-n2ccnc2CN2CCC(CO)(Cc3ccccc3)CC2)c1	16µM	0	0	0	-
CCN(CC)S(=O)(=O)c1ccc(NC2=NS(=O)(=O)c3ccccc32)cc1	0	0	0	0	0
COc1cccc(/C=N/NC(=O)c2cc(-c3cccn3C)n[nH]2)c1O	1µM	0	0	2.8µM	?
O=S1(=O)N=C(Nc2nncs2)c2ccccc21	?	?	0	10µM	?
SMILES	RORgamma inh	Tau fibril FP	Tau fluor counter	Gal4-VP16 FLuc	Tau fibril ThT
CCC1CN(C(=O)N2CCC(C(=O)Nc3ccccc3F)CC2)c2ccccc2O1 (configuration not stated)	0	0	2.5µM[quencher]	0	0
COc1ccc(/C(C)=N/Nc2ncc(Cl)cc2Cl)c(O)c1	0.112µM	0	0	0.794µM	0
Cc1cc(-c2n[nH]c(=S)o2)c(C)n1-c1ccccc1	12.6µM	0	0	?	?
COc1ccc(-c2nn3c(=O)cc(CN4CCN(C(=O)c5ccc(C(C)(C)C)cc5)CC4)nc3s2)cc1	-	0	0	-	?
Cc1ccc(NC2=C/C(=N/S(=O)(=O)c3cccs3)c3ccccc3C2=O)cc1C	?	0	0	0	0
Cc1ccc(-c2cc(-c3cccs3)[nH]n2)c(O)c1	11µM	?	?	?	0
O=C(COc1ccc(Cl)cc1)NCCc1csc(-c2ccc(F)cc2)n1	-	0	0	-	0
CC1CCN(C(=O)c2[nH]cnc2C(=O)N[C@@H](CCCCNC(=O)OC(C)(C)C)C(=O)OC(C)(C)C)CC1	0	0	0	0	0
Cn1c(-c2sc3cc(C(F)(F)F)cnc3c2-c2cccs2)n[nH]c1=S	2.8µM	0	0	0	0
Cc1ccc(S(=O)(=O)N2CCC(c3ccncc3)CC2)c(C)c1	-	0	0	-	0
O=C(NCCc1cccc(Cl)c1)c1ccc(OC2CCN(Cc3ccccn3)CC2)cc1	17.8µM	-	-	0	-
CC(=O)Oc1oc(-c2ccccc2)nc1C=Nc1ccc(N(C)C)cc1	0	0	?	0	14µM
COc1ccc(S(=O)(=O)NCC(=O)NCc2cc(=O)n(C)c(=O)n2C)cc1	0	-	-	0	-

High-throughput results deposited in PubChem BioAssay by National Center for Advancing Translational Sciences (NCATS).
